Inconclusive results are not listed. Calls of active or inactive are those of the source. Calls come from the whole dose curve; as a rule, active = well fitted inhibition curve with a large enough effect; inconclusive = small, poorly fitted or top-dose-only effect; inactive = no such curve, though single readings can be large or run the other way.
Biological target: Rap guanine nucleotide exchange factor 3 (Homo sapiens) (UniProt O95398)
Assay: Counterscreen qHTS for antagonist of cAMP-regulated guanine nucleotide exchange factor 3 (EPAC1) (AID 1645888);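 note: fluorescence loss as bound BODIPY-GDP is released from Rap1B; % of control where 0% means no effect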
Conditions: Rap1B-BODIPY-GDP nucleotide exchange, fluorescence; series mostly up to 154 µM; activity change, negative = inhibition: at the top concentration
Summary of the method: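 Rap1B-BODIPY-GDP 250 nM + GDP 50 uM; cpds 7-pt, final 9.74 nM–152 uM (activator mode) or from 7.32 nM upwards (inhibitor mode); RT; FI 480/540 nm at 5 and 30 min, then ± cAMP, reread.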

Sequence of Rap guanine nucleotide exchange factor 3 (Homo sapiens) (O95398 whole entry, looked up): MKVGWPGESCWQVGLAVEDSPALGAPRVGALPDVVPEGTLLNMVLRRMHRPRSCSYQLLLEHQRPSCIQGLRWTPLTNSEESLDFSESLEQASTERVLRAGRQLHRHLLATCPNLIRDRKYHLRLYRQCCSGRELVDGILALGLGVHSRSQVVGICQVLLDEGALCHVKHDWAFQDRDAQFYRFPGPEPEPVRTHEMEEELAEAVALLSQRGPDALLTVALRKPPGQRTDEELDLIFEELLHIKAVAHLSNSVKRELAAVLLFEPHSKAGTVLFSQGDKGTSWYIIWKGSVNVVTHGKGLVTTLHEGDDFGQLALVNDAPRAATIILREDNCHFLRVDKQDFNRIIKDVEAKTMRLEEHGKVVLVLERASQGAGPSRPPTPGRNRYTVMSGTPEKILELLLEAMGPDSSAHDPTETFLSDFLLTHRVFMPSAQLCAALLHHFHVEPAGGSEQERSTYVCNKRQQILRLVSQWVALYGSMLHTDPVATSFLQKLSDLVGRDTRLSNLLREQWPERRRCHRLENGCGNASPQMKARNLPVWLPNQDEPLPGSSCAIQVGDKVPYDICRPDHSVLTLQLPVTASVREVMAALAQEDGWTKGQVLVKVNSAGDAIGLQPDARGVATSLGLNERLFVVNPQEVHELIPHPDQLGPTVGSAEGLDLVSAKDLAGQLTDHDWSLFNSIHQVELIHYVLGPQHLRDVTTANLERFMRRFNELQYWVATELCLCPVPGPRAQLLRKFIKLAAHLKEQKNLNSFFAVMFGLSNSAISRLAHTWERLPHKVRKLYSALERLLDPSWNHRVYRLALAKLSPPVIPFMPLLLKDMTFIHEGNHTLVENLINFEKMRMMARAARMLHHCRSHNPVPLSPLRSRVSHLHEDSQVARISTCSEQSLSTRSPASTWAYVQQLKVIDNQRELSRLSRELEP

Compound | activity change, negative = inhibition
Cc1nn(-c2ccccc2)c2nc(N)c(C#N)c(-c3ccc(O)c(O)c3)c12 | -3.81% (inactive)
Cc1ccc(C)c(Oc2nc3c(c(=O)n(C)c(=O)n3C)n2Cc2ccccc2)c1 | 15.9% (inactive)
COc1ccc(C(=O)NCCn2cc(SCc3cccc(F)c3)c3ccccc32)cc1OC | 17.7% (inactive)
CC(=O)Nc1ccc(Nc2nnc(-c3ccc(O)cc3)c3ccccc23)cc1 | -6.36% (inactive)
COc1ccc(-c2ccc(C(=O)NC(C)C)c3occc23)c(C)c1 | -2.93% (inactive)
O=c1[nH]c(Nc2ccc(F)cc2)cc2ccccc12 | -8.73% (inactive)
O=C(Nc1cccc(S(=O)(=O)NCc2ccco2)c1)c1cc(-c2ccccc2)nc2ccccc12 | -17.7% (inactive)
COc1ccc(Cl)cc1C1CC(=O)Nc2cc3c(cc21)OCCO3 (configuration not stated) | 31% (inactive)
CCOc1ccccc1C(=O)N1CCc2cc(OC)c(OC)cc2C1COc1ccc(OC)cc1 (configuration not stated) | 14.6% (inactive)
O=C(Nc1ccc(-c2cn3ccccc3n2)cc1)c1cccs1 | 9.25% (inactive)
O=C(CSc1nc2ccccc2o1)N/N=C/c1ccc(O)c(O)c1 | -6.64% (inactive)
Cc1cccc2sc(N(Cc3cccnc3)C(=O)c3cccs3)nc12 | 29.9% (inactive)
Cc1ccc2c(c1)-c1c(cnn1CC(=O)N1CCN(c3cccc(C(F)(F)F)c3)CC1)CO2 | -7.84% (inactive)
CC(C)C(NC(=O)C1CC(=O)N(Cc2ccccc2)C1)c1nc2ccccc2[nH]1 (configuration not stated) | -14.2% (inactive)
Cc1ccc2c(c1)N(Cc1cccc(Cl)c1)C(=O)c1cccnc1O2 | 6.55% (inactive)
Cc1nc2ccccc2c2oc(C(=O)Nc3ccc4c(c3)OCCO4)cc12 | 8.58% (inactive)
COc1ccc2c(c1)Cc1sc(NC(=O)c3ccccc3Br)nc1-2 | 36.7% (inactive)

Source: PubChem BioAssay (NCATS)
